Data taken from PubChem BioAssay (EPA / NIEHS).
Activity calls are given as the source filed them. How the source made its calls: active means hit-call score of the fitted dose curve at least 0.9, where 1 is the maximum; inconclusive means response in the unintended direction; inactive means score below 0.9.

Molecular target: Peroxisome proliferator-activated receptor gamma (Homo sapiens) (UniProt P37231)
Assay: OT_PPARg_PPARgSRC1_1440: Odyssey Thera (OT) 24-hour Protein-Complementation Assay for Peroxisome Proliferator-activated Receptor Gamma/ SRC-1 Co-activator (AID 2283388);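 further: nuclear to cytoplasmic ratio of reconstituted Venus YFP fluorescence in fixed imaged cells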
Method: OT_PPARg_PPARgSRC1_1440 is a cell-based assay that uses HEK293T, a human kidney cell line, with measurements taken at 24 hours after chemical dosing in a 384-well plate.OT_PPARg_PPARgSRC1_1440 is one of one assay component(s) measured or calculated from the OT_PPARg_PPARgSRC1_1440 assay. It is designed to make measurements of protein fragment complementation, a form of binding reporter, as detected with fluorescence intensity signals by Protein-fragment Complementation technology.Data from the assay component OT_PPARg_PPARgSRC1_1440 was analyzed into 1 assay endpoint. This assay endpoint, OT_PPARg_PPARgSRC1_1440, was analyzed in the positive analysis fitting direction relative to DMSO as the negative control and baseline of activity. Using a type of binding reporter, measures of receptor for gain-of-signal activity can be used to understand the binding at the pathway-level as they relate to the gene PPARG. Furthermore, this assay endpoint can be referred to as a primary readout, because the performed assay has only produced 1 assay endpoint. To generalize the intended target to other relatable targets, this assay endpoint is annotated to the nuclear receptor intended target family, where the subfamily is non-steroidal.
The OT PPARg/SRC-1 assay assessed receptor-chemical interactions using a rapidly maturing, intensely fluorescent mutant of YFP known as Venus, rationally dissected into two separate fragments. The fragments were obtained as follows: first, fragments coding for YFP1 and YFP2 (corresponding to amino acid residues 1-158 and 159-239 of the full length YFP, respectively) were generated by oligonucleotide synthesis (Blue Heron Biotechnology), and then PCR mutagenesis was used to generate the mutant fragments IFP1 and IFP2. Fusion constructs were transfected into HEK293T cells with a (Gly4Ser)2 linker between the PPARg/SRC-1 and YFP fragment genes to facilitate complementation when interacting proteins bring fragments into close proximity. The construct is transiently transfected in HEK293T cells 48 hours prior to treatment with test compounds. Cells are seeded into optical quality 384-well poly-D-lysine coated plates in MEM alpha medium (Invitrogen) supplemented with 10 percent FBS (Gemini Bio-Products) 1 percent penicillin and 1 percent streptomycin, and grown in 37C incubator equilibrated to 5 percent CO2. Cells are allowed to adhere for 24 hours prior to treatment with compounds of interest or controls for 24 hours. Cells are fixed in 4 percent formaldehyde and stained with Draq5 (BioStatus) to identify cells and subcellular compartment boundaries prior to signal detection. 8 Images per well were acquired on an Evotec Opera at 2 wavelengths (488 and 635nm), and the ratio of fluorescence in the nucleus relative to fluorescence in the cytoplasm (N/C Ratio) in the 488nm channel was calculated for a minimum of 350 cells per image.

Sequence of Peroxisome proliferator-activated receptor gamma (Homo sapiens) (P37231 whole entry, looked up): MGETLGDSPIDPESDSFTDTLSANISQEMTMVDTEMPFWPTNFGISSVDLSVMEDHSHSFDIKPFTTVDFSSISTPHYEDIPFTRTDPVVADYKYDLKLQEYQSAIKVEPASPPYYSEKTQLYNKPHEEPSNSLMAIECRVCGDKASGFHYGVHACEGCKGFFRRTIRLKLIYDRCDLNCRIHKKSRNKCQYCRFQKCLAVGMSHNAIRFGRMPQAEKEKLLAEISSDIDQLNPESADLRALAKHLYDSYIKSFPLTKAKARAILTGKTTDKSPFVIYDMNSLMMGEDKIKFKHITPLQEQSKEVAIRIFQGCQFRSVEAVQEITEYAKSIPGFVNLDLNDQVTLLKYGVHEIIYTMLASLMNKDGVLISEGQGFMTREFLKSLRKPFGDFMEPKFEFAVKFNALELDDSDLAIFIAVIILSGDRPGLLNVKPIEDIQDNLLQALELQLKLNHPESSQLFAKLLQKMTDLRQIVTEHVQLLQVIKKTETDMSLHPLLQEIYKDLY

| Compound | outcome | AC50 |
| --- | --- | --- |
| CC(C)OC=O | inactive | – |
| OCC1CCCO1 (stereo not drawn) | inactive | – |
| CCCCCCCCCCCCCC[P+](CCCC)(CCCC)CCCC | inactive | – |
| N#Cc1ccccc1O | inactive | – |
| CCCCCCCCCCCCC[N+](C)(C)Cc1ccccc1 | inactive | – |
| CCN=C1C=CC(=C(c2ccc(N(CC)CC)cc2)c2ccc(N(CC)CC)cc2)c2ccccc21 | inactive | – |
| O=C1C=CC(=O)N1c1ccccc1 | inactive | – |
| CCOC(OCC)OCC | inactive | – |
| CCCCCCCCCc1ccc(OCCO)cc1 | inactive | – |
| COCCOCCC[Si](C)(O[Si](C)(C)C)O[Si](C)(C)C | inactive | – |
| CCC(Cc1c(I)cc(I)c(N)c1I)C(=O)O (stereo not drawn) | inactive | – |
| CC(C)(C)c1cc(CCC(=O)OCC(COC(=O)CCc2cc(C(C)(C)C)c(O)c(C(C)(C)C)c2)(COC(=O)CCc2cc(C(C)(C)C)c(O)c(C(C)(C)C)c2)COC(=O)CCc2cc(C(C)(C)C)c(O)c(C(C)(C)C)c2)cc(C(C)(C)C)c1O | inactive | – |
| C[C@]12CC[C@H]3C(=CCc4cc(O)ccc43)[C@@H]1CCC2=O | inactive | – |
| O=C(c1ccccc1)c1ccc(O)cc1O | inactive | – |
| CCCCCCCC/C=C\CCCCCCCC(=O)N(C)CC(=O)O | inactive | – |
| Cc1ccc(O)c(-n2nc3ccccc3n2)c1 | inactive | – |
| F[Si-2](F)(F)(F)(F)F | inactive | – |
| CCCCCCCC/C=C\CCCCCCCC(=O)OCC(O)CO (stereo not drawn) | inactive | – |
| CCCCOC(=O)[C@H](C)O | inactive | – |
| CCCCOC(=O)C(C)O (stereo not drawn) | inactive | – |
| CCCCC(CC)COC(=O)c1ccc(N(C)C)cc1 (stereo not drawn) | inactive | – |
| CC(C)Nc1ccc(NC(C)C)c2c1C(=O)c1ccccc1C2=O | inactive | – |
| CC(C)(C)c1cc(Cc2cc(C(C)(C)C)c(O)c(C(C)(C)C)c2)cc(C(C)(C)C)c1O | inactive | – |
| CC(=O)CCC(C)C | inactive | – |
| Cc1ccc([N+](=O)[O-])c(C)c1 | inactive | – |
| CCc1cc(Cc2cc(CC)c(N)c(CC)c2)cc(CC)c1N | inactive | – |
| CCN=c1cc2oc3cc(NCC)c(C)cc3c(-c3ccccc3C(=O)OCC)c-2cc1C | – | 4.08 µM (active) |
| CCOC(=O)C1CC(=O)C(=C(O)C2CC2)C(=O)C1 (stereo not drawn) | inactive | – |
